Pf growth 48h = inhibits P. falciparum growth in the first generation, 48 h. P. falciparum luciferase growth in erythrocytes, 48 h. Potency, µM (highest dose often 28.7 µM), hits mostly inhibitors. 5.9% of 310,000 active
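Compounds are pin-transferred into medium, infected erythrocytes (2% hematocrit, 0.1% parasitemia final) are added, and plates sit one parasite generation at 37 C in 5% CO2. Detection reagent is then added and luminescence measured.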
CHX counter = affects cycloheximide protein synthesis inhibition readout, counter-screen | cell reporter, cycloheximide protein synthesis inhibition counterscreen | max response, % | 12% of 300,000 active | AID 2314; in the data active means max response mostly above about 13%, no sharp cut-off; inactive means mostly below about 14%; further: read at 38.3 µM for the half of the compounds with a filed dose
HCMV antiviral = blocks human cytomegalovirus replication | 4.5% of 410,000 active | activity change, negative = inhibition, % at 57.5 µM | AID 1259415 | HFF cells, HCMV-luciferase reporter, 72 h; stronger effect = lower value; in the data active means activity change below about -60%; inconclusive means no clear call, values can overlap the other calls; inactive means above about -39%
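Two-dose cell screen: HFF monolayers treated with compounds and infected with luciferase-expressing HCMV at 1 PFU/cell, 72 h at 37C, then lysed for luciferase measurement.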
Pf growth 96h = inhibits malaria parasite growth, 96 h | P. falciparum luciferase reporter growth, 96 h | Potency, µM (titrated, usually from 28.7 µM), hits mostly inhibitors | 6.9% of 320,000 active
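Infected RBCs, 2% Hct / 0.05% parasitemia final; luciferase-reporter P. falciparum; cpd 96 h, 37 C, 5% CO2; luciferase detection reagent; luminescence.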
Shiga toxin inh = Shiga toxin inhibition; Vero cells, Shiga toxin protein synthesis inhibition reporter; inhibition, % at 38.7 µM; 9.2% of 290,000 active; AID 2315; in the data active means inhibition mostly above about 28%, no sharp cut-off; inactive means mostly below about 43%
Of the large screens only hits and unclear results are named; the others gave an inactive call. An excerpt weighted towards active compounds, which were near 20% of everything screened. Unless noted, the call rests on the fitted dose curve; in most records, active means well fitted inhibition curve with a large enough effect; inconclusive means small, poorly fitted or top-dose-only effect, or another doubt; inactive means no such curve, though single readings can be large or run the other way.

O=C1C(=O)N(c2nccs2)C(c2ccccc2)/C1=C(\O)c1ccc2c(c1)OCCO2 (stereo unspecified)	none (no result: HCMV antiviral)
Cc1cc(OCc2ccc([N+](=O)[O-])cc2)c2c3c(c(=O)oc2c1)CCCC3	Pf growth 48h inconclusive, Pf growth 96h inconclusive
CC(=O)Nc1ccc2nc(NC(=O)c3ccco3)sc2c1	CHX counter 25, Pf growth 96h inconclusive, Shiga toxin inh 36
Cc1nnc(NC(=O)c2cccc(S(=O)(=O)N3CCN(C)CC3)c2)s1	none (no result: CHX counter, Shiga toxin inh)
COc1ccc(-n2nnnc2SCC(=O)Nc2ccc3c(c2)OCCO3)c(OC)c1	CHX counter 46, HCMV antiviral inconclusive, Pf growth 96h inconclusive, Shiga toxin inh 74
COc1ccccc1Nc1ccc(Nc2ccccc2OC)nn1	CHX counter 29, Pf growth 96h inconclusive, Shiga toxin inh 175
CSc1ccccc1OCc1cc(C(=O)NCC(C)(C)N2CCOCC2)no1	Pf growth 48h inconclusive, HCMV antiviral inconclusive, Pf growth 96h inconclusive
O=C(O)Cc1ccc2oc(-c3cccnc3)nc2c1	none
CCOC(=O)N1CCN(Cc2nc(-c3cccc(C)c3)no2)CC1	none (no result: Pf growth 48h)
O=C(Cc1ccccc1[N+](=O)[O-])NCc1ccc2c(c1)OCO2	CHX counter 58.3, Shiga toxin inh 69.0
CC(C)CC1NC(=O)c2cccnc2-n2c1nc1cc(F)ccc1c2=O (stereo unspecified)	none (no result: Pf growth 48h, CHX counter, Pf growth 96h, Shiga toxin inh)
C=C1C(=O)[C@@]23[C@H](O)C[C@@H]4C(C)(C)CC[C@H](O)[C@]4(C)[C@@H]2C[C@H](O)[C@@H]1[C@H]3O	Pf growth 48h 9.3µM, HCMV antiviral -76, Pf growth 96h 4.1µM
CCOC(=O)c1ccc(NC(=S)NCCc2ccc(OC)c(OC)c2)cc1	Pf growth 48h inconclusive, Pf growth 96h 10µM
Cc1ccc2nc(CSc3nnc(-c4ccncc4)n3C)cc(=O)n2c1	none
COc1cc(OC)cc(C(=O)Nc2ccc3nc(N4CCC(C)CC4)cc(C)c3c2)c1	none (no result: Pf growth 48h, CHX counter, Pf growth 96h, Shiga toxin inh)
Cc1ccc(NC(=O)CNc2ccc(N3CCOCC3)cc2)cc1S(=O)(=O)N(C)C	none
CC(C)NC(=O)CC(=O)Nc1ccc2nc3n(c(=O)c2c1)CCCCC3	none (no result: Pf growth 48h, CHX counter, Pf growth 96h, Shiga toxin inh)
O=[N+]([O-])c1ccc(-c2csc(Nc3ccccc3)[n+]2Cc2ccccc2)cc1	Pf growth 48h 5.2µM, CHX counter 33, Pf growth 96h inconclusive, Shiga toxin inh 29
O=C(CN1CCOCC1)Nc1ccc2c(c1)OCCO2	CHX counter 16, Shiga toxin inh 50
O=C(O)[C@H](Cc1c[nH]c2ccccc12)Nc1ncccc1[N+](=O)[O-]	none
O=c1[nH]c(NNC(=S)NCc2ccccc2)nc2c1C1(CCCCC1)Cc1ccccc1-2	HCMV antiviral -62, Pf growth 96h inconclusive
COc1ccc(C2CC(=O)N(CC(=O)NCC3CCCO3)c3ccccc3S2)cc1 (stereo unspecified)	CHX counter 34
Cc1ccc(-c2ccccc2)n1-c1ccc(C(=O)O)cc1	CHX counter 14.7
Cc1cccc[n+]1CCCCCCCCCC[n+]1ccccc1C	Pf growth 48h inconclusive, HCMV antiviral inconclusive
Cc1ccc(C)c(NC(=O)CCC(=O)OC(C(=O)c2ccccc2)c2ccccc2)c1 (stereo unspecified)	Pf growth 96h inconclusive
CCCCC(=O)Nc1nc(C)c(C(C)=O)s1	none (no result: Pf growth 48h)
C[C@@H]1CN([C@@H](C)CO)C(=O)CCCn2nncc2CO[C@H]1CN(C)C(=O)Nc1ccnc(N2CCOCC2)c1	none (no result: Pf growth 48h, CHX counter, Pf growth 96h, Shiga toxin inh)
O=C(CSc1ccccc1)Nc1ccc(N2CCN(c3ccccc3)CC2)c(F)c1	none
COc1ccc(C(=O)NCC(=O)OCc2c(Cl)cccc2Cl)cc1OC	Pf growth 48h inconclusive (no result: CHX counter, Shiga toxin inh)
CCN(CC)C(=O)CSc1nnc(-c2ccco2)o1	CHX counter 23, Shiga toxin inh 47
CCCCCC(=O)OC(CN1CCCCC1)CN1CCCC1=O (stereo unspecified)	Pf growth 96h 10.4µM
Cc1cnc(NC(=O)COc2ccccc2)s1	CHX counter 59.0, Shiga toxin inh 110.2
CCC(=O)O[C@@]1(C(=O)CCl)C(C)CC2C3CCC4=CC(=O)C=C[C@@]4(C)[C@]3(F)C(O)C[C@]21C (stereo partly specified)	Pf growth 48h 6.7µM, Pf growth 96h 3.4µM (no result: CHX counter, HCMV antiviral, Shiga toxin inh)
COc1ccc(Cl)cc1C(=O)NNC(=O)CCNC(=O)c1ccccc1	none (no result: Pf growth 48h, CHX counter, Pf growth 96h, Shiga toxin inh)
CCOc1ccc(S(=O)(=O)N2CCC(C(=O)NCc3ccco3)CC2)cc1C	Pf growth 48h inconclusive, Pf growth 96h 1.9µM
O=C(C[n+]1ccn(-c2ccccc2)c1)c1ccc([N+](=O)[O-])cc1	Pf growth 48h inconclusive, HCMV antiviral -63
COC(=O)c1sccc1NC(=O)c1sccc1C	none
CCCc1cc(NCCCN2CCOCC2)n2c(nc3ccccc32)c1C#N	HCMV antiviral -60
O=C(Nc1ccc(NC(=O)c2cccs2)cc1)c1ccc(Br)cc1	none (no result: Pf growth 48h, CHX counter, Pf growth 96h, Shiga toxin inh)
COc1ccc(/C=C2\SC(=O)N(CCNC(=O)CCS(=O)(=O)c3ccc(C)cc3)C2=O)cc1	CHX counter 70, Shiga toxin inh 110
Cc1ccc(C)c(-n2cc(-c3ccc(Cl)cc3)nc2SCC(=O)NC2CCS(=O)(=O)C2)c1 (stereo unspecified)	Pf growth 96h inconclusive
COc1cccc(-c2nnc3n2N=C(C(C)(C)C)CS3)c1	Pf growth 48h inconclusive, HCMV antiviral -98, Pf growth 96h 13µM
CC(C)(C)N1C(=O)c2ccc(C(=O)Nc3ccc(-c4nc5ccccc5[nH]4)cc3)cc2C1=O	Pf growth 48h 0.52µM, CHX counter 29, Shiga toxin inh 47
Cc1nn(-c2ccc(C(=O)OC(C)C)cc2)c(C)c1[N+](=O)[O-]	CHX counter 32, Shiga toxin inh 62
CCOC(=O)C1CCCN(c2c(Nc3ccc(C)c(C)c3)c(=O)c2=O)C1 (stereo unspecified)	Pf growth 48h 8.3µM
O=C1CC(N2CCN(c3ccc(F)cc3)CC2)C(=O)N1c1ccc2c(c1)OCO2 (stereo unspecified)	HCMV antiviral inconclusive, Pf growth 96h inconclusive
O=C1c2cccnc2C(=O)N1Cc1ccc(F)cc1S(=O)(=O)NCc1ccco1	none
Cc1cccc(NC(=O)c2ccc3c(c2)CCN3S(C)(=O)=O)c1	CHX counter 29, Shiga toxin inh 47
O=c1c2ccccc2oc2cc(NCCCN3CCOCC3)ccc12	CHX counter 40.1, Shiga toxin inh 34.9
Cc1cc(C(=O)CSc2nnc(-c3ccco3)o2)c(C)n1Cc1ccco1	CHX counter 31, Pf growth 96h inconclusive, Shiga toxin inh 96
O=C(NCC(=O)N(c1ccc(F)cc1)C(C(=O)NC1CCCC1)c1cccnc1)c1ccco1 (stereo unspecified)	Pf growth 96h inconclusive
COc1ccc(C(=O)CSc2cc(C)[nH]c(=O)n2)cc1	CHX counter 40, Shiga toxin inh 64
CCc1cnc2c(c1SCC(=O)c1ccc(Cl)cc1)c(=O)n(C)c(=O)n2C	none (no result: Pf growth 48h, CHX counter, Pf growth 96h, Shiga toxin inh)
CCOC(=O)c1nc(NCCc2ccccc2)sc1C	CHX counter 53, Shiga toxin inh 133
CCS(=O)(=O)N1Cc2ccccc2CC1C(=O)Nc1nnc(C2CC2)s1 (stereo unspecified)	Pf growth 48h inconclusive
COc1cccc(C(=O)c2c[nH]c(C(=O)NCc3cccs3)c2)c1	CHX counter 16, Pf growth 96h inconclusive

Screening results as filed in PubChem.
